# Screening results as filed in PubChem.
# HIF-2a inh: inhibitors of HIF-2a | 786-0 RCC cells HIF-2a reporter, luciferase luminescence, overnight | inhibition, % at 18.8 µM | 360,000 compounds, 0.72% hits | AID 624352;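 active = inhibition of the luminescence signal of 40% or more relative to plate controls, in a single-dose primary screen at 18.75 µM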
# Shn3 3UTR inh: reduces Shn3 3'UTR luciferase signal in osteoblasts. Clone20 osteoblast Shn3 3'UTR firefly luciferase, 24 h. inhibition, % at 12.5 µM. 360,000 compounds, 0.52% hits. AID 588674;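 active = mean inhibition of at least 75% with every replicate also reaching 75%; inconclusive = mean inhibition at least 75% but some replicate below; inactive = mean inhibition below 75%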
# KKLEB cytotox: CF airway cell cytotoxicity counter-screen | KKLEB CF airway cells viability, ATPlite luminescence, overnight; stronger effect = lower value; cells stimulated with P. aeruginosa culture filtrate | activity change (cytotoxicity), % at 5 µM | 360,000 compounds, 0.36% hits;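 active = corrected activity change at or below -50% at 5 µM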
# Peg3 promoter: Peg3 promoter activity inhibition. HeLa PEG-Prom luciferase reporter, luminescence, overnight. inhibition, % at 20 µM. 360,000 compounds, 1.7% hits;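 active = inhibition of at least 50% at 20 µM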
# CF NFkB block: blocks PAF-induced NF-kB reporter in cystic fibrosis cells; KKLEB NF-kB-GFP reporter, GFP fluorescence overnight; inhibition, % at 5 µM; 360,000 compounds, 0.86% hits;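 active = at least 50% inhibition at 5 µM, scaled per plate between neutral and stimulator controls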;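 also: PAF is a Pseudomonas aeruginosa culture filtrate used as stimulus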
# TRPM1 prom inh: inhibitors of MITF-driven TRPM1 promoter in melanoma cells; SK-MEL-5 TRPM1 promoter luciferase, 24 h; inhibition, % at 12.5 µM; 330,000 compounds, 0.83% hits; AID 488899;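 active = mean inhibition across replicates of 60% or more, whatever share of single replicates reaches that level; inconclusive = some that reach 60%, reason not given; inactive = mean inhibition across replicates below 60%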
# Mdm2 MdmX conf: confirmation of inhibitors of human Mdm2/MdmX interaction, set 2. shares compounds with HIF-2a inh. SaOS-2 split-luciferase Mdm2/MdmX complementation, luminescence. inhibition, % at 8 µM. 740 compounds, 99% hits. AID 504601;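 active = mean inhibition of the luminescence signal across two replicates at or above 26 percent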
# HIF-2a conf: HIF-2a inhibition, single concentration confirmation; shares compounds with HIF-2a inh; 786-0 RCC cells, HIF-2a luciferase reporter luminescence, overnight; inhibition, % at 18.8 µM; 1,800 compounds, 56% hits; AID 651580;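 active = mean inhibition across four replicates of at least 40 percent at the single tested concentration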
# HIF-1a cs: HIF-1a inhibition counter-screen for HIF-2a hits; shares compounds with HIF-2a inh; MiaPaCa-2 HIF-1a luciferase reporter, desferoxamine, overnight; inhibition, % at 18.8 µM; 1,800 compounds, 72% hits; AID 651589;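 active = mean inhibition of the reporter signal across four replicates at the single tested dose of 50% or more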
# Numbers stand for hits; 0 = inactive; ? = inconclusive; - = not tested or not shown. In the library only some 2.7% were active in any assay of this set; here they are far more common.
SMILES,HIF-2a inh,Shn3 3UTR inh,KKLEB cytotox,Peg3 promoter,CF NFkB block,TRPM1 prom inh,others
Brc1cc(Br)c2ncnc(N3CCCCC3)c2c1,54,0,0,56,52,0,HIF-2a conf=0;HIF-1a cs=88
O=[N+]([O-])c1c(NCCCO)cc(Sc2ccc(Cl)cc2)c2nonc12,96,94,0,98,0,92,HIF-2a conf=52;HIF-1a cs=106
CCN(CC)CCCN=C1N[C@@H](c2cccc(F)c2)C(C(=O)OC)=C(C)N1Cc1ccccc1,0,0,0,97,0,94,Mdm2 MdmX conf=102
CN(C)CCCNC(=O)C[C@H]1C[C@H](C(=O)N2CCCCC2)[C@@]2(CCc3ccccc3)c3[nH]c4ccc(Cl)cc4c3CCN2C1=O,81.1,0,0,95.0,0,104.9,Mdm2 MdmX conf=103.2;HIF-2a conf=0;HIF-1a cs=103.4
C#CCN(C[C@@H]1[C@@H](OC(=O)Nc2cccs2)[C@@H](OC(=O)Nc2cccs2)Cn2c(=O)ccc(=O)n21)S(=O)(=O)c1ccc(C)cc1,97.2,0,-60.3,96.2,81.2,-,HIF-2a conf=96.4;HIF-1a cs=107.6
Cc1ccc(S(=O)(=O)N2CCOCC2)cc1NC(=O)CN1CCN(C)CC1,0,0,0,0,0,0,
COc1cccc(CNC(=O)c2cc3oc4ccccc4c3n2C)c1OC,0,0,0,0,0,0,Mdm2 MdmX conf=100
O=C(C#Cc1ccccc1)c1ccco1,40,95,-64,105,99,99,Mdm2 MdmX conf=103;HIF-2a conf=90;HIF-1a cs=103
COc1cc(/C=N/Nc2nc(Nc3ccc(C)cc3)nc(-n3nc(C)cc3C)n2)cc(OC)c1OC,0,0,0,0,0,0,
CC1(Oc2ccccc2)CCN(Cc2csc3ccccc23)C1 (stereo unspecified),0,0,0,0,0,-,
CNC(=O)C1Cc2c(-c3ccc4c(c3)OCO4)ccnc2O1 (stereo unspecified),0,0,0,0,0,-,
Cc1cccc(C)c1-n1nnnc1C(c1ccnc2ccccc12)N1CCN(C(=O)OCc2ccccc2)CC1 (stereo unspecified),0,-,-,-,-,-,
COc1ccc(NC(=O)NCCCN2CCC(Cc3ccccc3)CC2)cc1,0,0,0,0,0,0,
O=C(c1ccc(Br)cc1)C(CN1CCOCC1)c1ccccc1 (stereo unspecified),70,96,-64,0,62,0,HIF-2a conf=0;HIF-1a cs=0
CCOC(=O)c1ccc(NC(=O)c2nc[nH]c2C(=O)N(C)CCO)cc1,0,0,0,0,0,-,
O=C(NCCc1ccccc1)C(c1cccs1)N(C(=O)CCl)c1ccc(Cl)cc1 (stereo unspecified),92,0,-89,109,105,86,Mdm2 MdmX conf=103;HIF-2a conf=97;HIF-1a cs=108
COc1cc(/C=N/Nc2nc(N3CCCC3)nc(N3CCCC3)n2)ccc1O,0,0,0,0,0,0,
Cn1c(/C=C/c2ccc(Cl)cc2Cl)c([N+](=O)[O-])c(=O)n(C)c1=O,69.1,?,0,102.6,0,-,HIF-2a conf=41.0;HIF-1a cs=105.6
CCn1c(=N)c(C(=O)NC)cc2c(=O)n3cccc(C)c3nc21,0,0,0,0,0,0,
O=C(Nc1cccc(Cl)c1)Nc1cccc(C(=O)O)c1,0,0,0,0,0,0,
O=c1cc(-c2c(F)c(F)c(F)c(F)c2F)oc2ccccc12,61.5,0,0,84.0,0,0,HIF-2a conf=0;HIF-1a cs=80.0
CCCCCCN1CCN(C2CN(Cc3cn(Cc4ccc(C)cc4)nn3)S(=O)(=O)C2)CC1 (stereo unspecified),0,-,-,-,-,-,
COc1ccc2nc(C)cc(Nc3ccc(C)cc3)c2c1,0,0,0,0,0,0,
Cc1cccc(-c2ccc3[nH]c4c(c3c2)CCN2C[C@@H]([C@H](C)OC(=O)Nc3ccccc3C)[C@@H](N(C)C(=O)Nc3ccccc3C)C[C@@H]42)c1,56,0,0,0,0,-,HIF-2a conf=0;HIF-1a cs=83
N#Cc1ccc(C#Cc2ccc3oc4ccccc4c(=O)c3c2)cc1,0,0,0,0,0,0,
SMILES,HIF-2a inh,Shn3 3UTR inh,KKLEB cytotox,Peg3 promoter,CF NFkB block,TRPM1 prom inh,others
COc1cc(/C=C2/CCC/C(=C\c3cc(O)c(OC)c(Cl)c3)C2=O)cc(Cl)c1O,90.9,0,0,0,0,0,Mdm2 MdmX conf=103.2
Cc1ccc(N2CCN(C(C(=O)Nc3c(C)cccc3C)c3cc4ccccc4o3)CC2)cc1 (stereo unspecified),0,-,-,-,-,-,
COc1ccc(OC)c(CN2C(=O)CCC2(C)c2nnnn2-c2c(C)cccc2C)c1 (stereo unspecified),0,-,-,-,-,-,
CCOc1ccccc1Nc1cc(C)nc2ccc(C)cc12,0,0,0,0,0,0,
Cc1ccc(S(=O)(=O)N2CCOCC2)cc1NC(=O)CN1CCN(c2ccc(O)cc2)CC1,46,0,0,0,0,0,HIF-2a conf=44;HIF-1a cs=98
CCc1nc2ccc(C(=O)NCCCn3ccnc3)cn2c1N(C)Cc1ccc(N(C)C)cc1,0,0,0,0,0,-,
O=[N+]([O-])c1cccnc1Oc1ccc(F)cc1,0,0,0,0,0,0,
O=C(/C=C/c1cccc([N+](=O)[O-])c1)Nc1ccc(NC(=O)c2cccs2)cc1,0,0,0,0,0,0,
CC1ON=C(c2ccccn2)N(Cc2ccc(S(C)(=O)=O)cc2)C1=O (stereo unspecified),0,0,0,0,0,-,
CCCCNC(=O)C1(C)CCCCN1CC(=O)c1ccc(OC)cc1 (stereo unspecified),0,0,0,0,0,-,
CCN(CC)CCNC(=O)c1cc2c(-c3ccc(Cl)cc3)nn(C)c2s1,58,0,0,88,0,62,HIF-2a conf=0;HIF-1a cs=88
COc1ccccc1-c1nnc(SCC(=O)NC2CC2)n1C,0,0,0,0,0,0,
O=C(NC1CCCCCC1)c1c2c(nc3ccccc13)CCN(Cc1ccccc1)C2,0,0,0,0,0,0,
COC[C@H]1CCCN1[C@H]1CS(=O)(=O)N[C@@H]1COCc1ccccc1,0,0,0,0,0,-,
COc1ccc(/C=C/c2cc(-c3ccc(C)cc3)o[n+]2C)cc1,43,83,-62,67,56,88,Mdm2 MdmX conf=102;HIF-2a conf=54;HIF-1a cs=103
COC(=O)c1ccc(OC(=O)CS(=O)c2ccccc2[N+](=O)[O-])cc1 (stereo unspecified),0,0,0,0,0,0,
CCOC(=O)[C@]12CCCC=C1N(Cc1ccco1)C(=O)[C@H](CC(=O)NCc1cccc(C(F)(F)F)c1)C2,0,-,-,-,-,-,
CC(=O)C1CCC2C3CCC4=CC(=O)CCC4(C)C3C(O)CC12C (stereo unspecified),0,0,0,0,0,-,
Cc1coc2cc3oc(=O)c(CC(=O)N[C@@H](CC(C)C)C(=O)O)c(C)c3cc12,46,0,0,0,0,0,HIF-2a conf=0;HIF-1a cs=0
COc1ccc(C)c2sc(N(CCCN(C)C)C(=O)c3ccc(S(=O)(=O)N4CCc5ccccc5C4)cc3)nc12,84.8,92.5,-84.5,101.7,74.7,96.0,HIF-2a conf=0;HIF-1a cs=97.1
